According to the supplement of paper PMC12669032:

tested on: Roseburia intestinalis; test: growth AUC relative to DMSO control (median of replicates) (fraction); higher = more growth (less inhibition), active = hit call of the paper; conditions: 20 µM; 24 h;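 active = AUC reduced over 20% with Padj below 0.05 in at least 2 of 3 replicates; inactive = otherwise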
In short: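 In round-bottom 96-well plates sealed with pierced gas-permeable seals, gut bacterial monocultures in mGAM were grown anaerobically at 37 °C from OD600 0.05 with 20 µM compound (1% DMSO). OD600 readings were taken hourly for 24 h, and the minimum OD was set to 0. Area under the growth curve was then normalised to the plate median of solvent-only wells, or to row and column medians on the industrial chemical plate. The value given is the median of three biological replicates grown on separate days.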

Growth AUC, inactive:
C=C1C[C@]23C[C@@]1(O)CC[C@H]2[C@@]12C=C[C@H](O)[C@@](C)(C(=O)O1)[C@H]2[C@@H]3C(=O)O 0.881
N#Cc1ccccc1NC(=O)c1snc(Cl)c1Cl 0.992
c1ccc2c(c1)Cc1ccccc1-2 1
COc1nc(NC(=O)NS(=O)(=O)c2ccccc2C(F)(F)F)nc(C(F)(F)F)n1 0.993
CCNc1nc(NC(C)CC)nc(OC)n1 (centres undefined) 1.07
CCc1cccc(CC)c1N(COC)C(=O)C(=O)O 1
CC1=C(c2ccccc2)C(=O)N(C(C)(C)c2cc(Cl)cc(Cl)c2)CO1 1.03
CC(C)N(C(=O)C(=O)O)c1ccccc1 1.02
CCSC(=O)COc1ccc(Cl)cc1C 0.969
CN(C)C(=O)NC1CCCCCCC1 1.08
CC(C)(C)C(=O)C(Oc1ccc(Cl)cc1)n1ccnc1 (centres undefined) 0.9
CCCN(CCOc1c(Cl)cc(Cl)cc1Cl)C(=O)NC=O 0.979
CC(C)c1nn(C(=O)NC(C)(C)C)c(=O)n1N 1.02
CCN(CC)C(=O)c1cccc(C)c1 0.967
COc1nc(N)nc(C(F)(F)F)n1 1.05
CC1(C)C(=O)Oc2ccc(OS(C)(=O)=O)cc21 1.02
NC(=O)Cc1cccc2ccccc12 1.05
O=C1NCC[n+]2ccccc21.[Br-] 0.992
CCOC(=O)C(C)N(C(=O)c1ccccc1)c1ccc(Cl)c(Cl)c1 (centres undefined) 0.958
CCCC(C)(C)C(=O)Nc1ccc(Cl)cc1 0.945
CCCCOC(=O)COc1ccc(Cl)cc1Cl 1.04
CCCOC(=O)c1ccc(C(=O)OCCC)nc1 0.977
CCc1cccc(C)c1N(C(=O)C(=O)O)[C@@H](C)C(=O)O 0.973
Clc1ccc(C(c2ccccc2Cl)C(Cl)Cl)cc1 (centres undefined) 0.911
CCOc1ccc(NC(=O)OC(C)C)cc1OCC 1
CCc1cccc(C)c1NC(=O)C(=O)O 0.953
O=C(O)COc1cccc(Cl)c1Cl 1.15
COc1nc(N)nc(NC(C)(C)C)n1 0.943
N#Cc1ccc(CC(=NNC(=O)Nc2ccc(OC(F)(F)F)cc2)c2cccc(C(F)(F)F)c2)cc1 (mixture of isomers) 0.954
CCOC(=O)C1=NOC(c2ccccc2)(c2ccccc2)C1 1.01
CCc1cccc(CC)c1N(COC)C(=O)CS(=O)(=O)[O-].[Na+] 1.03
N#Cc1c(N)nc(NC2CC2)nc1N 0.999
CN(C)C(N)=O 0.996
O=C(O)Cc1cccc2ccccc12 1.04
CCNc1nc(Cl)nc(N(CC)CC)n1 1.01
c1ccc2c(c1)-c1cccc3c1c-2cc1ccccc13 0.998
C=CCc1ccc(OC)c(OC)c1 1.03
COC(=O)c1ccc(C(=O)OC)cc1 0.997
O=c1cc(Cl)[nH]nc1-c1ccccc1 0.977
